# Activity calls are given as the source filed them. The rule behind the calls is not given here.
# Assay: Brca1-Bard1 BiLC signal decrease – luminescence, single concentration, counter-screen for Mdm2/MdmX interaction inhibitor project, confirmation (AID 504668)
# Conditions: Brca1/Bard1 bimolecular luciferase complementation counterscreen, at 8 µM, active compounds read high
row,Structure (SMILES),inhibition
1,CCCCCCCCCC(=O)N[C@@H]1c2cc(OC)c(OC)cc2C[C@H]1OCc1ccccc1,35.8% (active)
2,CC1CCN(Cc2c(C(=O)N/N=C/c3ccccc3O)nnn2-c2nonc2N)CC1,32.5% (active)
3,O=C(Nc1cccc([N+](=O)[O-])c1)c1cc2ccccc2cc1O,31% (active)
4,CC(=O)/C(C#N)=C1\NC(=O)C(Cc2ccc(C)c(Cl)c2)S1 (centres undefined),31.8% (active)
5,CCOC(=O)c1c(CN(C)C)n(C)c2c(O)c(N=NC(N)=O)c3ccc(Br)cc3c12,27.9% (active)
6,CCN(CC)Cc1c(O)ccc2c1O/C(=C\C=C\c1ccccc1)C2=O,25.3% (active)
7,Cc1nc(SCC(=O)Nc2ccc(S(=O)(=O)N3CCOCC3)cc2)c2c(C)c(C)sc2n1,28.6% (active)
8,C=CC[n+]1c(/C=C2\C=Cc3cc(C)ccc3N2CC)ccc2ccccc21,28.5% (active)
9,Cc1cc(C)nc(SCc2ccc(C(=O)N/N=C/c3cccc(O)c3O)cc2)n1,35.2% (active)
10,O=C(CCl)N1CCN2C(=O)c3ccccc3C12c1ccc(Cl)cc1 (centres undefined),28.5% (active)
11,Cc1ccc(OC(F)F)c(NC(=O)Nc2cccc(C(F)(F)F)c2)c1,23.7% (active)
12,COc1ccc(C)cc1NC(=O)c1ccccc1NS(=O)(=O)c1ccc(Cl)s1,32.4% (active)
13,COc1cc([C@@H]2c3cc4c(cc3[C@@H](O[C@@H]3O[C@@H]5CO[C@@H](C)O[C@H]5[C@H](O)[C@H]3O)[C@H]3COC(=O)[C@H]23)OCO4)cc(OC)c1O,31.6% (active)
14,C#CCOCCOCCOCCNc1nc(N2CCN(C(=O)CCCCCCCCCCNC(=O)Cn3cc(C[C@@H](C)O)nn3)CC2)nc(N2CCN(C(=O)CCCCCCCCCCNC(=O)[C@@H]([C@H](C)CC)n3cc(CCCCCN)nn3)CC2)n1,27.2% (active)

# Reference: PubChem BioAssay
